Consider 94 compounds from PubChem BioAssay AID2314 (National Center for Advancing Translational Sciences (NCATS), 2010).

In all, about 300,000 compounds went through this assay and about 37,000 (12%) were called active. No stated cut-off is given here; in the data, active means max response mostly above about 13% (no sharp cut-off); inactive means mostly below about 14%. Shown is part of a subset that was picked to be rich in actives.

The nature of the experiment: Cycloheximide Counterscreen for Small Molecule Inhibitors of Shiga Toxin. Further: read at 38.3 µM for the half of the compounds with a filed dose; 0% is about no effect. Particulars: cell reporter, cycloheximide protein synthesis inhibition counterscreen; active compounds read high. A general note: Counterscreens check selectivity or assay interference.
Turning to `Cc1ccc(NC(=O)COC(=O)C2C3CC4OC(=O)C2C4C3)cc1Cl` (centres undefined), the max response is 6.04% (inactive). For the compound `COc1ccc(-n2c(C)nc3c(cnn3-c3ccccc3)c2=O)cc1`, the max response is -2.87% (inactive).

As to `CC(=O)Nc1nc(C)c(-c2csc(Nc3ccc(S(N)(=O)=O)cc3)n2)s1`, the max response was -0.544% (inactive). For `Cc1ccc(F)c(NC(=O)CCOc2ccccc2C)c1`, the max response was 6.62% (inactive). `CSc1cccc(NC(=O)CSc2ccccc2)c1`: the max response was 39.6% (active). Turning to `CC(C)c1c(C(=O)N/N=C/c2ccc(-c3ccccc3)cc2)nnn1-c1nonc1N`, the max response was -10.6% (inactive). `Cc1c(CC(=O)NCC(=O)NCC(=O)O)c(=O)oc2cc3oc4c(c3cc12)CCCC4`: the max response is -2.59% (inactive). Consider `Cc1cccc(NC(=O)CSc2nnc(-c3ccco3)o2)c1`, for which the max response is 5.5% (inactive).

For the compound `CCCCCn1c(=O)c(C(=O)Nc2c(C)n(C)n(-c3ccccc3)c2=O)c(O)c2ccccc21`, the max response was -1.67% (inactive). In the case of `COc1ccc(Br)cc1CN(C)CC(=O)Nc1cc([N+](=O)[O-])ccc1OC`, the max response was -1.88% (inactive).

Turning to `CCOC(=O)C1CCN(S(=O)(=O)c2c(C)noc2C)CC1`, the max response is -1.8% (inactive). Regarding `COc1cccc(-c2nc(S(=O)(=O)c3ccccc3)c(N3CCOCC3)o2)c1`, the max response was -1.61% (inactive). `COc1ccc(Cl)cc1NC(=O)CN(C)Cc1ccc(OC)c(OC)c1`: the max response was 10.8% (active). As for `C/C(CCc1ccccc1)=N\NC(=O)c1ccc(CN2CCOCC2)cc1`, the figure is 6.88% (inactive).

As for `COc1cccc(-c2nc(CS(=O)(=O)CC(=O)NCCc3ccc(OC)c(OC)c3)c(C)o2)c1`, the max response is 16% (inactive). As for `COc1ccc(-c2cc(C3CCN(c4ncccc4[N+](=O)[O-])CC3)[nH]n2)cc1`, the max response is -2.37% (inactive). Consider `CC(O)c1cccc(NC(=O)Cc2cccc3ccccc23)c1` (centres undefined), for which the max response is -1.49% (inactive). Regarding `COc1ccc(Oc2cn[nH]c2-c2ccc(OC)cc2O)cc1`, the max response was 2.15% (inactive).

As for `COc1ccc(OC)c2[nH]c(=O)c(CCNC(=O)C(=O)c3c[nH]c4ccccc34)cc12`, the max response was -1.63% (inactive). Take `O=C(CCC(=O)OCc1ccc(Cl)cc1)Nc1ccccc1`: the max response was -2.49% (inactive). For the compound `O=C(Nc1cccc(NC(=O)c2ccco2)c1)c1cnccn1`, the max response is 6.96% (inactive). Turning to `O=C(O)c1ccc(N/N=C/c2ccc3ncccc3c2)cc1`, the max response is 40% (active). Take `CN(C)c1nnnn1-c1ccc(Cl)cc1`: the max response is -4.44% (inactive).

In the case of `CCOC(=O)c1c(S(=O)(=O)NCC(=O)Nc2ccc(C)cc2)c(C)n(C)c1C`, the max response is -0.626% (inactive). As for `CC1CCN(C(=O)Cn2cc(C(=O)c3ccco3)c3ccccc32)CC1`, the max response is 23% (active). As for `Cc1ccc(Nc2nc(Cl)c(C=O)s2)cc1`, the max response is 46% (active). `O=C(Nc1ccccc1C(=O)N1CCCCC1)c1ccco1`: the max response was -0.706% (inactive). For the compound `Cc1n[nH]c(=O)c2c1nnn2Cc1ccc(F)cc1`, the max response was -2.69% (inactive). Take `O=C(NC1CCCCC1)C1CCC(CNS(=O)(=O)c2ccccc2)CC1` (centres undefined): the max response was -1.26% (inactive). For the compound `Cc1[nH]n(-c2cccc(Cl)c2)c(=O)c1-c1ccc(Cl)cc1`, the max response is 12.1% (inactive). As for `O=C(NCC1CCCO1)c1cc2c([nH]c3ccccc32)c(-c2ccc(F)cc2)n1` (centres undefined), the max response is -1.44% (inactive). As for `COc1ccc(OC)c(S(=O)(=O)n2c([N+](=O)[O-])cnc2C)c1`, the max response was 1.29% (inactive). Turning to `Cc1cc(C)n(-c2cc(Oc3ccccc3)ncn2)n1`, the max response was 21.7% (inactive). With `O=C(O)c1ccccc1-c1ccccc1C(=O)Nc1ccccc1Br`, the max response is -9.84% (inactive). Turning to `CCOc1cc(/C=C2/N=C(c3ccc(C(C)(C)C)cc3)OC2=O)cc(Cl)c1OS(C)(=O)=O`, the max response was -4.6% (inactive).

In the case of `CCOC(=O)c1cnc(-c2ccccc2)nc1Oc1ccc(C)cc1`, the max response is -0.445% (inactive). `COC(=O)c1ccc2c(C(C)(C)O)c(C(C)(C)O)[nH]c2c1`: the max response was 14.2% (active). Turning to `Cc1ccc(-c2ccnc3[nH]n(-c4ccccc4)c(=O)c23)cc1`, the max response was 4.53% (inactive). With `Cc1occc(=O)c1OCc1c(Cl)cccc1Cl`, the max response was 0.434% (inactive). As for `O=Cc1ccc(OCc2cn3ccccc3n2)cc1`, the max response is 31.8% (active).

On to `CC1CN/C(=C\C(=O)c2ccc(Br)cc2)C(=O)N1` (centres undefined), for which the max response was 106% (active). Regarding `Cc1ccc(N(NC(=O)C(C)(C)O)C(=O)c2ccccc2)cc1C`, the max response is -3.59% (inactive). As to `CC1CCN(C(=O)CN(c2ccc(Oc3ccccc3)cc2)S(C)(=O)=O)CC1`, the max response was 0.761% (inactive). For `O=c1cc(-c2ccc(O)cc2)oc2c([C@@H]3O[C@H](CO)[C@@H](O)[C@H](O)[C@H]3O)c(O)cc(O)c12`, the max response was -8.35% (inactive). With `CCOC(=O)CSc1nc(C)c(Oc2ccc(Cl)cc2Cl)c(=O)[nH]1`, the max response was -0.833% (inactive). For the compound `CC1CC(=O)N(CC(=O)Nc2cccc(Cl)c2)c2ccccc2S1(=O)=O` (centres undefined), the max response is -1.52% (inactive). As for `C/C(=N\Nc1ncc(Cl)cc1Cl)c1ccc(S(=O)(=O)NCc2ccco2)cc1`, the max response is 113% (active). `O=C1NC(Nc2nc3ccccc3s2)(C(F)(F)F)C(=O)N1C1CCCCC1` (centres undefined): the max response is 0.879% (inactive).

In the case of `Cc1nnc(Sc2nc3c(c(=O)[nH]c(=O)n3C)n2Cc2ccccc2)s1`, the max response is -5.79% (inactive).

For the compound `Cc1ccc(C(=O)Oc2ccc(C(=S)N3CCOCC3)cc2)cc1`, the max response was -3.19% (inactive). With `C=CCc1cccc2cc(C(=O)Nc3ccc(NC(C)=O)cc3)c(=O)oc12`, the max response was 7.03% (inactive).

Regarding `O=C(c1cc2sccc2n1Cc1ccc(F)cc1)N1CCc2ccccc21`, the max response is 16.9% (active). Regarding `COc1ccc(C(=O)N2CCCCC2C(=O)Nc2ccc(-n3nc(C)cc3C)cc2)o1` (centres undefined), the max response is -1.42% (inactive). `CCCC1(C(=O)OCC)NC(c2ccc(N(C)C)cc2)C2C(=O)N(c3ccc4c(c3)OCCO4)C(=O)C21` (centres undefined): the max response was -5.79% (inactive).

For `CCCCn1c(=O)c(C(C)=O)c(O)c2ccccc21`, the max response was 1.86% (inactive).

For `COC(=O)c1ccccc1NC(=O)c1ccc(C#N)cc1`, the max response is 14.4% (inactive). With `COc1cc(CNCc2ccc3c(c2)OCO3)c([N+](=O)[O-])cc1OC`, the max response is 13.8% (active). Consider `CCOC(=O)CNc1nc(Cl)nc(Nc2ccc(OC)cc2OC)n1`, for which the max response was -3.67% (inactive). As for `CC(C)(C)NC(=O)C(c1ccc(Cl)cc1)N(CCO)C(=O)c1snc(C(N)=O)c1N` (centres undefined), the max response is -3.49% (inactive). As to `CCOc1ccc2[nH]c(=O)c(CN(CCCO)S(=O)(=O)c3ccc(F)cc3)cc2c1`, the max response was -6.67% (inactive). Take `O=C(Nn1cnc2ccccc2c1=O)c1ccc([N+](=O)[O-])cc1Cl`: the max response was 3.29% (inactive). On to `CSCCC(NS(=O)(=O)c1ccc2c(c1)oc(=O)n2C)C(=O)NC1CCCc2ccccc21` (centres undefined), for which the max response was 7.75% (inactive). As to `O=C(O)C1=NN(c2c(F)c(F)cc(F)c2F)C(=O)CC1`, the max response is -4.21% (inactive). As for `O=C(Nc1cccc(Cl)c1)Nc1ccccc1NS(=O)(=O)c1cccs1`, the figure is 11% (active). Regarding `CC(C)c1ccc(Cc2nnc(NCCCO)[nH]c2=O)cc1`, the max response is 12.2% (inactive). Take `O=C(CCc1ccccc1)NNC(=O)c1ccc(Br)cc1`: the max response is 5.92% (inactive). Consider `CCOC(=O)CCCN1CC(O)=C(c2nc3ccccc3s2)C1=N`, for which the max response was 6.59% (inactive). As for `Cc1nc2ccccc2c2oc(C(=O)NCC3CCCO3)cc12` (centres undefined), the figure is -1.07% (inactive). In the case of `CN1CCN(c2ncc3c(n2)CC(c2ccccc2F)CC3=O)CC1` (centres undefined), the max response is -2.88% (inactive).

As to `O=[N+]([O-])c1cc(Br)c(O)c(/C=N/Nc2nc3ccccc3s2)c1`, the max response was 26% (inactive). As for `CC(C)CNC(=O)COC(=O)/C=C/c1ccco1`, the max response was -2.86% (inactive). Turning to `CCCCCCCCn1c2c(c(=N)c3c1CCC3)CCCC2`, the max response was -1.22% (inactive). As for `O=C(/C=C/c1ccc2c(c1)OCO2)NCc1ccc(F)cc1`, the max response was 9.99% (inactive). Take `CC1CCC(NC(=O)CN(C)S(=O)(=O)c2ccc3c(c2)c(=O)n(C)c(=O)n3C)CC1` (centres undefined): the max response was -2.52% (inactive). Consider `COc1ccc(/C=C2\N=C3CCCN3C2=O)cc1`, for which the max response is 39.3% (active). As to `O=C(NCc1ccccc1)C(c1ccco1)N(C(=O)c1csnn1)c1ccccc1F` (centres undefined), the max response is -6.55% (inactive).

Consider `CNC(=O)c1ccc2nc(NC(C)=O)sc2c1`, for which the max response is 38% (active). As for `O=C(NCCCN1CCN(c2ccc(F)cc2)CC1)Nc1ccc([N+](=O)[O-])cc1`, the max response was 5.85% (inactive). For `CC1CC(C)CN(c2ccc(S(=O)(=O)N3CCOCC3)cc2)C1` (centres undefined), the max response is 7.13% (inactive). Turning to `O=C(COc1ccc(-c2ccccc2)cc1)NN=C1CCCC1`, the max response is -1.28% (inactive).

Turning to `NNC(=O)CNC(c1ccccc1)c1cc(Cl)ccc1NC(=O)c1ccccc1` (centres undefined), the max response was -3.14% (inactive). As for `CC1=CC(=C(C#N)c2nc3ccccc3s2)C=C(C)N1c1ccc(F)cc1F`, the max response is 11.6% (active).

Consider `CCN1CCN(c2nc(Nc3cc(OC)ccc3OC)nc(Nc3cc(OC)ccc3OC)n2)CC1`, for which the max response is -2.31% (inactive). For the compound `Cc1ccc(C)c(NC(=S)NNC(=S)Nc2ccc(C(C)C)cc2)c1`, the max response is 31% (active). As to `Cc1ccc(S(=O)(=O)NCC(=O)Nc2ccc3c(c2)OCCO3)cc1`, the max response was 6.27% (inactive). As for `CCC(=O)Nc1ccc(Nc2nc(Cl)nc(Nc3ccc(NC(=O)CC)cc3)n2)cc1`, the figure is -3.17% (inactive). As for `Cc1cccc(NC(=O)C(C)SCc2ccccc2)c1` (centres undefined), the figure is 21.6% (active); as for `Cc1nnc(SCC(=O)Nc2ccc(S(=O)(=O)Nc3ccc(Cl)nn3)cc2)s1`, -1.1% (inactive). Regarding `CC(C)Cn1c(N)c(C(=O)COC(=O)CN2C(=O)C3CC=CCC3C2=O)c(=O)n(C)c1=O` (centres undefined), the max response was 1.25% (inactive). As for `Cc1cc(C)cc(NC(=O)NC2CCCCCCC2)c1`, the figure is 17.4% (active). Regarding `O=C(NCCCN1CCOCC1)c1cc(-c2ccc(Cl)cc2)on1`, the max response was -2.13% (inactive). As for `COc1cccc(S(=O)(=O)NCc2ccc(C(=O)NCc3ccccn3)cc2)c1`, the figure is 1.45% (inactive).

For `COCc1ccc(C(=O)NC2CC(C)(C)Cc3c2cnn3-c2ccc(C)cc2)o1` (centres undefined), the max response was 4.44% (inactive). As for `O=C(Nc1cccc(Cl)c1N1CCOCC1)c1cccnc1`, the figure is 6.59% (inactive).
